Potency and outcome data for eight compounds are collected here from PubChem BioAssay (Tox21).

SMILES strings stand for the structures. Activity calls are given as the source filed them. Unless noted, calls come from the whole dose curve; as a rule, active = well fitted curve in the direction sought with a large enough effect in the repeat runs; inconclusive = weak or mixed curves; inactive = no such curve, though single readings can be large; an effect the other way counts as inactive or inconclusive.

Experiment [1] is described as follows: qHTS assay to identify small molecule antagonists of the thyroid receptor (TR) signaling pathway - cell viability counter screen (AID 743064). Note: nearly all actives have a fitted effect of over 50% in size. The procedure, abridged:
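Plate GH3.TRE-Luc cells; incubate 4 h at 37 °C; add compound, then T3 to 1 nM final; incubate 23.5 h; add CellTiter-Fluor; incubate 30 min at 37 °C, 5% CO2; read fluorescence.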
(In qHTS, concentration-response curves come from the screen itself.)

A short description of experiment [2]: qHTS assay to identify small molecule antagonists of the thyroid receptor (TR) signaling pathway (AID 743065). Note: nearly all actives have a fitted effect of over 55% in size. Note: potency is the fitted concentration of half-maximal effect. Put shortly:
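GH3.TRE-Luc rat pituitary cells (two TREs driving luciferase) were dosed with compound, then stimulated with 1 nM T3 (final) for 23.5 h at 37 C. ONE-Glo luminescence was the read-out, with CellTiter-Fluor fluorescence as the cytotoxicity counter-screen.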

Experiment [3] deals with thyroid hormone receptor (rat, GH3 cells). The experiment can be described thus: qHTS assay to identify small molecule agonists of the thyroid receptor (TR) signaling pathway (AID 743066; calls by dose curve).
Experiment [4] has as its target Estrogen receptor (Homo sapiens) (UniProt P03372). As to the kind of experiment: qHTS assay to identify small molecule antagonists of the estrogen receptor alpha (ER-alpha) signaling pathway (AID 743069; active = well fitted curve in the direction sought with a large enough effect in the signal ratio in the repeat runs, not every such curve was filed as active; inconclusive = weak or mixed curves, or effect the other way; inactive = no such curve, though single readings can be large or run the other way; the % refers to the signal ratio). The procedure, abridged: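 Beta-lactamase FRET fluorescence is read after 2 hr at room temperature with LiveBLAzer B/G substrate. Before that, ER-alpha-bla HEK293 cells sit 4 hr after plating, then receive compound plus 17beta-estradiol and incubate 18 hr at 37C.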

Experiment [5] in a line: qHTS assay to identify small molecule antagonists of the estrogen receptor alpha (ER-alpha) signaling pathway - cell viability counter screen (AID 743074; calls by dose curve;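 note: HEK293 cells carrying ER-alpha-UAS-bla reporter stimulated with 17beta-estradiol; nearly all actives have a fitted effect of over 45% in size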).
In experiment [6] the target is Estrogen receptor (Homo sapiens) (UniProt P03372). The experiment can be described thus: qHTS assay to identify small molecule agonists of the estrogen receptor alpha (ER-alpha) signaling pathway (AID 743075; calls by dose curve;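 note: HEK293 GripTite cells with ER-alpha and UAS-driven beta-lactamase reporter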; note: potency is the fitted concentration of half-maximal effect).
The target is the same in experiment [7]. As to the kind of experiment: qHTS assay to identify small molecule agonists of the estrogen receptor alpha (ER-alpha) signaling pathway using the BG1 cell line (AID 743079). Note: nearly all actives have a fitted effect of over 20% in size. Note: potency is the fitted concentration of half-maximal effect.
Experiment [8] in a line: qHTS assay to identify small molecule antagonists of the estrogen receptor alpha (ER-alpha) signaling pathway using the BG1 cell line (AID 743080; calls by dose curve;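 note: BG1 cells stimulated with 17beta-estradiol alongside compound; series mostly up to about 70 µM; nearly all actives have a fitted effect of over 25% in size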). Put shortly:
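BG1-Luc-4E2 cells (endogenous full-length ER-alpha, stable 4×ERE-luciferase) were starved 5 days in phenol-red-free medium with 10% charcoal-stripped FBS, plated 24 h, then given compound plus 17beta-estradiol for 21.5 h at 37 C; ONE-Glo luminescence read after 30 min.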

The target of another experiment is Aromatase (Homo sapiens) (UniProt P11511). The experiment can be described thus: qHTS assay to identify aromatase inhibitors (AID 743083). Note: series mostly up to about 70 µM; nearly all actives have a fitted effect of over 55% in size.
Experiment [9] can be described thus: qHTS assay to identify aromatase inhibitors - cell viability counter screen (AID 743084).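 Note: cells stimulated with testosterone during compound exposure; nearly all actives have a fitted effect of over 55% in size.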
Experiment [10] addresses Aryl hydrocarbon receptor (Homo sapiens) (UniProt P35869). As to the kind of experiment: qHTS assay to identify small molecule that activate the aryl hydrocarbon receptor (AhR) signaling pathway (AID 743085).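 For activation: HG2L7.5c1 human HepG2 liver cells with stably integrated DRE-driven firefly reporter; series mostly up to about 70 µM.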 Note: nearly all actives have a fitted effect of over 15% in size. Note: potency is the fitted concentration of half-maximal effect. Put shortly: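 Steps: seed HepG2-AhR-luc cells; allow 5 h at 37C; pin-transfer test compound or vehicle; incubate 24 h at 37C; add viability dye (30 min, 37C) and read fluorescence; add luciferase substrate (30 min, RT) and read luminescence.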

The nature of experiment [11]: qHTS assay to identify small molecule that activate the aryl hydrocarbon receptor (AhR) signaling pathway - cell viability counter screen (AID 743086).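 Note: HepG2 liver cells carrying the AhR DRE luciferase reporter; series mostly up to about 70 µM; nearly all actives have a fitted effect of over 45% in size.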 Put shortly:
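HepG2-AhR-luc (HG2L7.5c1) cells, 4000/well, treated 24 h at 37 C with compound; viability measured as CellTiter-Fluor fluorescence after 30 min in the same wells as the luciferase read.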

Experiment [12] concerns the target Peroxisome proliferator-activated receptor gamma (Homo sapiens) (UniProt P37231). The experiment can be described thus: qHTS assay to identify small molecule agonists of the peroxisome proliferator-activated receptor gamma (PPARg) signaling pathway (AID 743094; active = well fitted activation curve with a large enough effect in the signal ratio in the repeat runs, not every such curve was filed as active; inconclusive = weak or mixed curves, or effect the other way; inactive = no such curve, though single readings can be large or run the other way; the % refers to the signal ratio). The procedure, abridged:
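Fluorescence-based beta-lactamase readout in HEK293H PPARg UAS-bla cells after 17 h compound exposure (37C) and 1 h B/G FRET substrate incubation at room temperature.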

Experiment [13] can be described thus: qHTS assay to identify small molecule antagonists of the peroxisome proliferator-activated receptor gamma (PPARg) signaling pathway - cell viability counter screen (AID 743194). Note: nearly all actives have a fitted effect of over 55% in size. The procedure, abridged:
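Cytotoxicity counter screen in PPARg-bla HEK293H cells, same wells as reporter assay. Compounds plus 50 nM rosiglitazone (final) for 17 h at 37 C, then viability read by CellTiter-Glo luminescence.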

A short description of experiment [14]: qHTS assay for small molecule agonists of the antioxidant response element (ARE) signaling pathway - cell viability counter screen (AID 743203; calls by dose curve; note: nearly all actives have a fitted effect of over 55% in size; note: potency is the fitted concentration of half-maximal effect). Put shortly:
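Parallel cytotoxicity read-out for the ARE-bla screen: HepG2 reporter cells, 16 hrs with compounds, then CellTiter-Glo luminescence.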

Experiment [15] is described as follows: qHTS assay for small molecule activators of the heat shock response signaling pathway (AID 743210; active = well fitted activation curve with a large enough effect in the signal ratio in the repeat runs, with a control signal flat, not every such curve was filed as active; inconclusive = weak or mixed curves; the % refers to the signal ratio;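 note: HeLa cells with beta-lactamase reporter driven by heat shock elements; series mostly up to about 63 µM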). Put shortly:
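Beta-lactamase reporter read-out: FRET substrate fluorescence after 2.5 h at RT, following 5 h compound treatment at 37 C of HeLa cells carrying HSE-driven bla reporter; quantitative HTS format.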

Experiment [16] is described as follows: qHTS assay to identify small molecule antagonists of the estrogen receptor alpha (ER-alpha) signaling pathway using the BG1 cell line - cell viability counter screen (AID 743081).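 Note: compound given together with 17beta-estradiol as the ER stimulus; series mostly up to about 70 µM; nearly all actives have a fitted effect of over 45% in size.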
Experiment [17] in a line: qHTS assay for small molecule activators of the heat shock response signaling pathway - cell viability counter screen (AID 743209). Note: nearly all actives have a fitted effect of over 50% in size. Put shortly: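 To flag cytotoxic compounds, HSE-bla HeLa cells plated at 1500 cells/well were dosed for 5 h at 37 C, followed by the reporter FRET read and then CellTiter-Glo, with luminescence recorded 30 min after reagent addition.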
Experiment [18] addresses Peroxisome proliferator-activated receptor gamma (Homo sapiens) (UniProt P37231). As to the kind of experiment: qHTS assay to identify small molecule antagonists of the peroxisome proliferator-activated receptor gamma (PPARg) signaling pathway (AID 743191; calls by dose curve; note: series mostly up to about 63 µM; nearly all actives have a fitted effect of over 30% in size). The procedure, abridged: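 GeneBLAzer PPARg UAS-bla HEK293H cells, 5 h post-plating, exposed to compounds 17 h at 37C. LiveBLAzer B/G FRET substrate added for 1 h at room temperature; beta-lactamase reporter read by fluorescence intensity.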

A short description of experiment [19]: qHTS assay for small molecule agonists of the antioxidant response element (ARE) signaling pathway (AID 743202; active = well fitted activation curve with a large enough effect in the signal ratio in the repeat runs, not every such curve was filed as active; inconclusive = weak or mixed curves, or effect the other way; inactive = no such curve, though single readings can be large or run the other way; the % refers to the signal ratio). The procedure, abridged:
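HepG2 ARE-bla reporter line, 2,000 cells/well; 5 h preincubation 37 C/5% CO2; compound (DMSO) 16 h 37 C; B/G FRET substrate 2 h RT; fluorescence intensity.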

Chain of Aryl hydrocarbon receptor (Homo sapiens) (P35869 whole entry, looked up): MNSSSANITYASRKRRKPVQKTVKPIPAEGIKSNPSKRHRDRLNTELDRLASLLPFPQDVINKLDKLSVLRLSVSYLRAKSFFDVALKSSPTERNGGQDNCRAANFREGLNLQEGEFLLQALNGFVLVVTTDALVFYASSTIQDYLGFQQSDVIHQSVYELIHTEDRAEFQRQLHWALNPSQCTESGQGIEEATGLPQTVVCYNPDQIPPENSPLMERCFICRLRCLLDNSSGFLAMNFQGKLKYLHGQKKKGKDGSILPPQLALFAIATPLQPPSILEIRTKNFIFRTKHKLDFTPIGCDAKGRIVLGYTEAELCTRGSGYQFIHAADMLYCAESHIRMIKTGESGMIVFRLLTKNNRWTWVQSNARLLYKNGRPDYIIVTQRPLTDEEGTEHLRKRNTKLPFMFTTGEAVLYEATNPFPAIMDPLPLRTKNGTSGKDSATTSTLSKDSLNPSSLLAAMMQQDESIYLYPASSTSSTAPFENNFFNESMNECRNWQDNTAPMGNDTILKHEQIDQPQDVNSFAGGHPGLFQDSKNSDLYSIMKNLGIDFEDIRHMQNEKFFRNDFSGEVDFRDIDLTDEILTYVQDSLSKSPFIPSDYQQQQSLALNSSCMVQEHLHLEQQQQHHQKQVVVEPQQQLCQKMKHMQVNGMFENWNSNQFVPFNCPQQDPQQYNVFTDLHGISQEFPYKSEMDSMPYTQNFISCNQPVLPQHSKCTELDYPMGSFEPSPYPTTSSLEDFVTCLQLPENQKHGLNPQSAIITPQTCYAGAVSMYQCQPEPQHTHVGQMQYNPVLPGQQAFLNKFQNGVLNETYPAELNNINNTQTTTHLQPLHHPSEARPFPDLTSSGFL
Chain of Estrogen receptor (Homo sapiens) (P03372 whole entry, looked up): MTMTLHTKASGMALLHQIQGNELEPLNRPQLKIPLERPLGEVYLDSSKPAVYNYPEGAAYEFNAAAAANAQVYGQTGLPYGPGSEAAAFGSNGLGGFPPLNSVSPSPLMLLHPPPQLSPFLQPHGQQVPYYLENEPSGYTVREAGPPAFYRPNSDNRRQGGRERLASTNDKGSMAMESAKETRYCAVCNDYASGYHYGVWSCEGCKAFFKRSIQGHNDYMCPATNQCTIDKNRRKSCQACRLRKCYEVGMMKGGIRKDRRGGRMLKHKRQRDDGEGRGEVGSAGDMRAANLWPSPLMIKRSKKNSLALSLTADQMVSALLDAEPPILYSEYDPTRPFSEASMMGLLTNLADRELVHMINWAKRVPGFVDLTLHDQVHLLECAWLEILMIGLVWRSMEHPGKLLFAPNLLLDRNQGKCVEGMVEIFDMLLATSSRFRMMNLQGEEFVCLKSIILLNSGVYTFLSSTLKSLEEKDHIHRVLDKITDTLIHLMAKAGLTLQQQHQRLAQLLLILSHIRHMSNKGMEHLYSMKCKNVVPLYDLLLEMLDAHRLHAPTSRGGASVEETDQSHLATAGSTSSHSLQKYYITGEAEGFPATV
Chain of Peroxisome proliferator-activated receptor gamma (Homo sapiens) (P37231 whole entry, looked up): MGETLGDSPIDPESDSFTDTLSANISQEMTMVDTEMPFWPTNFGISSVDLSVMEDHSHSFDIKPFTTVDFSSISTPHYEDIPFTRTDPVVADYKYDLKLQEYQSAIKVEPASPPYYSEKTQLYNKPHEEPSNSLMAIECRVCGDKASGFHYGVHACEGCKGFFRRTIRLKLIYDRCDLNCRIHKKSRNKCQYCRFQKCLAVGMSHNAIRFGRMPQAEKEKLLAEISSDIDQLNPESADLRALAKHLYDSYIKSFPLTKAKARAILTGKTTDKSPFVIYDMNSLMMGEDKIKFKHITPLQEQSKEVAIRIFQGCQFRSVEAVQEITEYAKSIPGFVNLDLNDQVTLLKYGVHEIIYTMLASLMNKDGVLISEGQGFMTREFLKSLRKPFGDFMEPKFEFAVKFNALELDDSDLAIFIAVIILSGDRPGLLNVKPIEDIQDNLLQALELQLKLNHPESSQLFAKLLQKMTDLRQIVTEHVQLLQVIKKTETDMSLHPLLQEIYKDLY
Chain of Aromatase (Homo sapiens) (P11511 whole entry, looked up): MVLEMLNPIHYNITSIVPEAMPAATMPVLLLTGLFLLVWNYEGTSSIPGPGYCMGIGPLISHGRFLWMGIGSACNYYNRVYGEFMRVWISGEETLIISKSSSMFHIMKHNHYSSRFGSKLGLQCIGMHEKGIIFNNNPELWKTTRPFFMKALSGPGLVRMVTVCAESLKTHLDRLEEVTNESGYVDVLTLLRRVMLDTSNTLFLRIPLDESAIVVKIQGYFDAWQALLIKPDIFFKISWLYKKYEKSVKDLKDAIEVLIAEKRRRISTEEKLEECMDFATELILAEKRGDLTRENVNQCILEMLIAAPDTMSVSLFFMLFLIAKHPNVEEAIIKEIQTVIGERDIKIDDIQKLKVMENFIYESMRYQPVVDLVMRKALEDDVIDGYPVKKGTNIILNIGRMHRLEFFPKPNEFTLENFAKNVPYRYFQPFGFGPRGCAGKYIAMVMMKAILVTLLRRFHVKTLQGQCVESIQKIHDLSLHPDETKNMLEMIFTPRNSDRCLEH

Consider `Cc1ccccc1N=Nc1ccc(N=Nc2c(O)ccc3ccccc23)c(C)c1`, for which the Potency result (in [1]; in experiment [2]; in experiment [3]; in [4]; in [8]; in the experiment with Aromatase (Homo sapiens)) was “inactive” throughout. The Potency entry in experiment [9], in experiment [11], in [12], in experiment [13] and in [14] was “inactive” throughout. Besides, the call in [5] and in experiment [15] was inactive. For the same compound, the Potency was 10.7 µM [inconclusive] (active) in experiment [6], 8.41 µM (active) in experiment [7] and 13.3 µM (active) in [10].

For the compound `Nc1nc(N)c2nc(CNc3ccc(C(=O)N[C@@H](CCC(=O)O)C(=O)O)cc3)cnc2n1`, the Potency entry in [1], in experiment [3], in [4], in experiment [6], in [7] and in experiment [8] was “inactive” each time. For the same compound, the Potency entry (in experiment [16]; with Aromatase (Homo sapiens); in experiment [9]; in experiment [10]; in experiment [11]; in experiment [17]) was “inactive” throughout. The Potency in experiment [2] is 57.1 nM (active); in experiment [14] it was 5.1 nM (active). Also, in [5], the outcome was inactive.

Turning to `CCOC(=S)SSC(=S)OCC`, the Potency entry in experiment [1], in experiment [2], in [3], in experiment [4], in [6] and in [7] was “inactive” in each case. For the same compound, the Potency result (in experiment [8]; in experiment [16]; in the experiment with Aromatase (Homo sapiens); in experiment [9]; in experiment [10]; in experiment [11]) was “inactive” throughout. For the same compound, the Potency entry in [12], in experiment [18], in experiment [19], in [14] and in experiment [17] was “inactive” each time. Also, the outcome in experiment [5] and in [15] was inactive.

On to `CC(=O)SCc1ccco1`, for which the Potency result in [1], in experiment [2], in [3], in experiment [4], in [6] and in [7] was “inactive” each time. The Potency entry (in experiment [8]; in [16]; with Aromatase (Homo sapiens); in [9]; in experiment [10]; in experiment [11]) was “inactive” throughout. For the same compound, the Potency result in [12], in experiment [13], in [14] and in [17] was “inactive” in each case. For the same compound, the compound was classed as inactive in [5].

Take `N[C@H]1C(O)O[C@H](CO)[C@H](O)[C@@H]1O` (some centres undefined): the Potency result in [1], in experiment [2], in [3], in experiment [4], in [6] and in experiment [7] was “inactive” each time. Further, the Potency entry (in experiment [8]; in experiment [16]; with Aromatase (Homo sapiens); in experiment [9]; in [10]; in experiment [11]) was “inactive” throughout. For the same compound, the Potency result in experiment [12], in experiment [18], in experiment [13], in experiment [19], in experiment [14] and in experiment [17] was “inactive” each time. Further, the outcome in experiment [5] and in experiment [15] was inactive.

As for `O=C(O)COC(=O)Cc1ccccc1Nc1c(Cl)cccc1Cl`, the Potency result in experiment [1], in experiment [2], in experiment [3], in experiment [4], in experiment [6] and in experiment [7] was “inactive” in each case. Besides, the Potency result (in experiment [8]; in [16]; in the experiment with Aromatase (Homo sapiens); in [9]; in [10]; in [11]) was “inactive” each time. For the same compound, the Potency result in experiment [13], in experiment [19], in experiment [14] and in experiment [17] was “inactive” throughout. Moreover, the result in experiment [5] and in experiment [15] was inactive.

On to `CC(C)NCC(O)COc1ccc(CC(N)=O)cc1` (centres undefined), for which the Potency result in experiment [1], in experiment [2], in experiment [3], in experiment [4], in experiment [6] and in experiment [7] was “inactive” throughout. Besides, the Potency result in experiment [8], in experiment [16], in experiment [9], in [10], in experiment [11] and in experiment [12] was “inactive” throughout. For the same compound, the Potency result in experiment [18], in [13], in [19], in [14] and in experiment [17] was “inactive” in each case. Moreover, the compound was classed as inactive in experiment [5] and in [15].

As for `N=C(N=C(N)N)N1CCOCC1`, the Potency result in experiment [1], in experiment [2], in experiment [3], in [4], in experiment [6] and in [7] was “inactive” in each case. Besides, the Potency result (in experiment [8]; in experiment [16]; with Aromatase (Homo sapiens); in [9]; in experiment [11]; in experiment [14]) was “inactive” each time. Moreover, the Potency entry in experiment [17] was “inactive”. For the same compound, the outcome in experiment [5] and in experiment [15] was inactive.
